# Measurements: PubChem BioAssay (Tox21)
# Where “and” joins values, the source holds several entries; their conditions need not be identical. Equal entries are not always repeated. Inconclusive results are not listed. Entries that show only a call come without a potency. Calls of active or inactive are those of the source. Unless noted, calls come from the whole dose curve; as a rule, active = well fitted curve in the direction sought with a large enough effect in the repeat runs; inconclusive = weak or mixed curves; inactive = no such curve, though single readings can be large; an effect the other way counts as inactive or inconclusive.
# Legend:
# [1] = qHTS assay to identify aromatase inhibitors - cell viability counter screen (AID 743084);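 note: cells stimulated with testosterone during compound exposure; nearly all actives have a fitted effect of over 55% in size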; note: potency is the fitted concentration of half-maximal effect
# [2] = target: Aryl hydrocarbon receptor (Homo sapiens) (UniProt P35869); experiment: qHTS assay to identify small molecule that activate the aryl hydrocarbon receptor (AhR) signaling pathway (AID 743085); note: nearly all actives have a fitted effect of over 15% in size; note: potency is the fitted concentration of half-maximal effect;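 for activation: HG2L7.5c1 human HepG2 liver cells with stably integrated DRE-driven firefly reporter; series mostly up to about 70 µM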
# Aryl hydrocarbon receptor (Homo sapiens), sequence (P35869 whole entry, looked up): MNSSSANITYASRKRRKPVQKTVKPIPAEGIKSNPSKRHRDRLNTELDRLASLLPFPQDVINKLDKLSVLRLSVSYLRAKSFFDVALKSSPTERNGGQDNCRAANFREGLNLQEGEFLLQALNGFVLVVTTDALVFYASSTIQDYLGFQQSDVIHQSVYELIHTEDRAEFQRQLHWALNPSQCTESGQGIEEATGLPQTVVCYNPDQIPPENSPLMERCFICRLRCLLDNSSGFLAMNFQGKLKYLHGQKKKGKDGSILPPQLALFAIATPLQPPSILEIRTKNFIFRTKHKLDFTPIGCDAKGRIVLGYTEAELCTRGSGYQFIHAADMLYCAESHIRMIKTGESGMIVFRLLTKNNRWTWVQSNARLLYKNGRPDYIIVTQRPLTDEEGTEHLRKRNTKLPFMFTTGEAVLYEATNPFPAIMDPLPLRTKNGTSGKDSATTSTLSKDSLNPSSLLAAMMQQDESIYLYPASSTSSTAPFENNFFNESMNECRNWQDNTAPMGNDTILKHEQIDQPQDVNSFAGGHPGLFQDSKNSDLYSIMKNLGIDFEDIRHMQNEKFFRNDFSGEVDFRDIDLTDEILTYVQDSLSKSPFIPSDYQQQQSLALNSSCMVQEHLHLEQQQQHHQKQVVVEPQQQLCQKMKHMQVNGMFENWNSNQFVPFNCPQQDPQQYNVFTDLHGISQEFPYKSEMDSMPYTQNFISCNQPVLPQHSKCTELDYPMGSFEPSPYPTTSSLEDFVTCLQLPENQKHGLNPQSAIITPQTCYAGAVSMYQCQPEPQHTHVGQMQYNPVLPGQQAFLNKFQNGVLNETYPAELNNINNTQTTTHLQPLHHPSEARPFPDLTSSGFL
# Outline: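 Reporter assay in engineered HepG2 line HG2L7.5c1, whose plasmid carries twenty dioxin responsive elements upstream of firefly luciferase. Treatment lasted 24 h at 37C; ONE-Glo luminescence gauged induction.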
# [3] = qHTS assay to identify small molecule that activate the aryl hydrocarbon receptor (AhR) signaling pathway - cell viability counter screen (AID 743086); note: nearly all actives have a fitted effect of over 45% in size; note: potency is the fitted concentration of half-maximal effect
# Outline: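 Cytotoxicity counter screen: CellTiter-Fluor signal (30 min, 37 C) in 4000 HepG2 cells/well carrying the DRE-luciferase reporter, following 24 h compound exposure at 37 C.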
# [4] = target: Peroxisome proliferator-activated receptor gamma (Homo sapiens) (UniProt P37231); experiment: qHTS assay to identify small molecule agonists of the peroxisome proliferator-activated receptor gamma (PPARg) signaling pathway (AID 743094; active = well fitted activation curve with a large enough effect in the signal ratio in the repeat runs, not every such curve was filed as active; the % refers to the signal ratio; note: potency is the fitted concentration of half-maximal effect)
# Peroxisome proliferator-activated receptor gamma (Homo sapiens), sequence (P37231 whole entry, looked up): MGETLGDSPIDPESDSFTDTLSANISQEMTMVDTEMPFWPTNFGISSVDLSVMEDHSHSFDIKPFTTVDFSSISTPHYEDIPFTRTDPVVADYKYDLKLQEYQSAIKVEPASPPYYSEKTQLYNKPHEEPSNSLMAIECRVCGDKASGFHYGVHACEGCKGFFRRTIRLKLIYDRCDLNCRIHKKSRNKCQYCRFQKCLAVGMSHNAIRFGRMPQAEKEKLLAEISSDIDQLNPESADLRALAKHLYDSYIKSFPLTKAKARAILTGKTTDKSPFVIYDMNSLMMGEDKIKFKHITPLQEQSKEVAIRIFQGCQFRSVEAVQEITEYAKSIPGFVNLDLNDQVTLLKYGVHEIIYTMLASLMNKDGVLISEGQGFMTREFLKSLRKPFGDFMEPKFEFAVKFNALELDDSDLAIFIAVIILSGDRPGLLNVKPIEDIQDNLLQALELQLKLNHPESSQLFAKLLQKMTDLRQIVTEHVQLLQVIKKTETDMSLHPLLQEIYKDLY
# Outline: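 Cell-based bla reporter, HEK293H background, PPARg-driven UAS. Pre-incubation 5 h, 37C, 5% CO2. Compound 17 h, 37C. Substrate 1 h RT; fluorescence.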
# [5] = target: Peroxisome proliferator-activated receptor gamma (Homo sapiens) (UniProt P37231); experiment: qHTS assay to identify small molecule antagonists of the peroxisome proliferator-activated receptor gamma (PPARg) signaling pathway (AID 743191; calls by dose curve; note: series mostly up to about 63 µM; nearly all actives have a fitted effect of over 30% in size)
# Outline: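 Beta-lactamase reporter under UAS control in HEK293H PPARg-bla cells; compound treatment 17 h at 37C. Read-out: fluorescence intensity after 1 h room-temperature incubation with LiveBLAzer B/G FRET substrate.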
# [6] = qHTS assay to identify small molecule antagonists of the peroxisome proliferator-activated receptor gamma (PPARg) signaling pathway - cell viability counter screen (AID 743194); note: nearly all actives have a fitted effect of over 55% in size
# Outline: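 Viability was measured as CellTiter-Glo luminescence in GeneBLAzer PPARg UAS-bla HEK293H cells. These cells had been exposed 17 h at 37 C to compounds together with rosiglitazone at 50 nM final, with the beta-lactamase readout taken in the same wells.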
# [7] = qHTS assay for small molecule agonists of the antioxidant response element (ARE) signaling pathway (AID 743202; active = well fitted activation curve with a large enough effect in the signal ratio in the repeat runs, not every such curve was filed as active; the % refers to the signal ratio)
# Outline: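 Beta-lactamase reporter activity, read as fluorescence intensity, reflects ARE/Nrf2 pathway induction in HepG2 cells after 16 h compound exposure at 37 C; substrate loading was 2 h at room temperature.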
# [8] = qHTS assay for small molecule agonists of the antioxidant response element (ARE) signaling pathway - cell viability counter screen (AID 743203; calls by dose curve; note: nearly all actives have a fitted effect of over 55% in size; note: potency is the fitted concentration of half-maximal effect)
# Outline: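 Measured in the same wells as the beta-lactamase ARE reporter, this read-out is CellTiter-Glo luminescence from HepG2 ARE-bla cells given compounds for 16 hrs.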
# [9] = qHTS assay for small molecule activators of the heat shock response signaling pathway - cell viability counter screen (AID 743209); note: nearly all actives have a fitted effect of over 50% in size; note: potency is the fitted concentration of half-maximal effect
# Outline: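 Same-well multiplex: after 2.5 h room-temperature incubation with LiveBLAzer B/G substrate and fluorescence reading, CellTiter-Glo reagent was added to HSE-bla HeLa cells that had received compound for 5 h at 37 C; luminescence read after 30 min.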
# [10] = qHTS assay for small molecule activators of the heat shock response signaling pathway (AID 743210; active = well fitted activation curve with a large enough effect in the signal ratio in the repeat runs, with a control signal flat, not every such curve was filed as active; the % refers to the signal ratio;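 note: HeLa cells with beta-lactamase reporter driven by heat shock elements; series mostly up to about 63 µM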)
# Outline: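 Fluorescence from a cleaved B/G FRET substrate (2.5 h, room temp) reports HSE-driven beta-lactamase in HeLa cells treated 5 h at 37 C with DMSO-dissolved compounds.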
# [11] = qHTS assay to identify small molecule agonists of the peroxisome proliferator-activated receptor delta (PPARd) signaling pathway - cell viability counter screen (AID 743211); note: nearly all actives have a fitted effect of over 55% in size; note: potency is the fitted concentration of half-maximal effect
# Outline: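 Multiplexed format: after the 2 h room-temperature LiveBLAzer B/G FRET step, CellTiter-Glo was added to the same wells. Luminescence after 30 min gave cell viability; compound exposure was 17 h at 37C.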
# [12] = qHTS assay to identify small molecule antagonists of the peroxisome proliferator-activated receptor delta (PPARd) signaling pathway - cell viability counter screen (AID 743213); note: nearly all actives have a fitted effect of over 50% in size; note: potency is the fitted concentration of half-maximal effect
# Outline: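 Viability counter-screen, qHTS format: PPARd-bla HEK293H, L165041 300 nM final, 17 h compound exposure at 37 C, CellTiter-Glo luminescence after 30 min RT.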
# [13] = target: Bile acid receptor (Homo sapiens) (UniProt Q96RI1); experiment: qHTS assay to identify small molecule antagonists of the farnesoid-X-receptor (FXR) signaling pathway (AID 743217; active = well fitted inhibition curve with a large enough effect in the signal ratio in the repeat runs, not every such curve was filed as active; the % refers to the signal ratio)
# Bile acid receptor (Homo sapiens), sequence (Q96RI1 whole entry, looked up): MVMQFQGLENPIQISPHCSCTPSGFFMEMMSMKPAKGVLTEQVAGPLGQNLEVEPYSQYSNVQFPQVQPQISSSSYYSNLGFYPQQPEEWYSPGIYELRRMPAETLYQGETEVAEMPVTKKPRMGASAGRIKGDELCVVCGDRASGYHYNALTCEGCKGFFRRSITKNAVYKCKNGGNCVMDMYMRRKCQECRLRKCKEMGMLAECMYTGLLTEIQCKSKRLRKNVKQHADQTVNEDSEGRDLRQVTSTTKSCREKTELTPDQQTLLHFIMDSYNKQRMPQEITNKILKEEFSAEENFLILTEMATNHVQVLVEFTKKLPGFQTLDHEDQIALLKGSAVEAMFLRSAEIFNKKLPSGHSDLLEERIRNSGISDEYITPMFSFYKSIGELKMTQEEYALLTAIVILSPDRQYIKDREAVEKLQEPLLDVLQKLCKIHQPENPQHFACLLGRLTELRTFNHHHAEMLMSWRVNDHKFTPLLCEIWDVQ
# Outline: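 FRET fluorescence after 2 h room-temperature LiveBLAzer loading gives the readout. Prior step: FXR-bla HEK 293T cells, seeded and incubated 5 h, received test compounds plus 50 uM final CDCA for 16 h at 37 °C.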
# [14] = qHTS assay to identify small molecule agonists of the farnesoid-X-receptor (FXR) signaling pathway - cell viability counter screen (AID 743218); note: nearly all actives have a fitted effect of over 45% in size; note: potency is the fitted concentration of half-maximal effect
# Outline: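 Readout: CellTiter-Glo luminescence, 30 min RT, multiplexed after the FXR-bla FRET reading. HEK 293T FXR-UAS-bla cells received compound 5 h post-plating and were incubated 16 h at 37 C.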
# [15] = target: Bile acid receptor (Homo sapiens) (UniProt Q96RI1); experiment: qHTS assay to identify small molecule agonists of the farnesoid-X-receptor (FXR) signaling pathway (AID 743220; active = well fitted activation curve with a large enough effect in the signal ratio in the repeat runs, not every such curve was filed as active; the % refers to the signal ratio)
# Outline: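 FXR-UAS-bla HEK 293T cells carrying a UAS-driven beta-lactamase reporter were plated for 5 h at 37C/5% CO2, then exposed to DMSO-dissolved Tox21 10K compounds for 16 h at 37C. A LiveBLAzer B/G FRET substrate was loaded for 2 h at room temperature before fluorescence reading.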
# [16] = qHTS assay to identify small molecule antagonists of the farnesoid-X-receptor (FXR) signaling pathway - cell viability counter screen (AID 743221; active = well fitted cell-killing curve with a large enough effect in the repeat runs, not every such curve was filed as active; note: nearly all actives have a fitted effect of over 50% in size; note: potency is the fitted concentration of half-maximal effect)
# Outline: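 CellTiter-Glo, 30 min RT, luminescence; same wells as the LiveBLAzer FRET read. Cells: FXR-UAS-bla HEK 293T. Treatment: compound with chenodeoxycholic acid 50 uM final, 16 h at 37 C.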
# [17] = target: Vitamin D3 receptor (Homo sapiens) (UniProt P11473); experiment: qHTS assay to identify small molecule agonists of the vitamin D receptor (VDR) signaling pathway (AID 743222; calls by dose curve; note: potency is the fitted concentration of half-maximal effect)
# Vitamin D3 receptor (Homo sapiens), sequence (P11473 whole entry, looked up): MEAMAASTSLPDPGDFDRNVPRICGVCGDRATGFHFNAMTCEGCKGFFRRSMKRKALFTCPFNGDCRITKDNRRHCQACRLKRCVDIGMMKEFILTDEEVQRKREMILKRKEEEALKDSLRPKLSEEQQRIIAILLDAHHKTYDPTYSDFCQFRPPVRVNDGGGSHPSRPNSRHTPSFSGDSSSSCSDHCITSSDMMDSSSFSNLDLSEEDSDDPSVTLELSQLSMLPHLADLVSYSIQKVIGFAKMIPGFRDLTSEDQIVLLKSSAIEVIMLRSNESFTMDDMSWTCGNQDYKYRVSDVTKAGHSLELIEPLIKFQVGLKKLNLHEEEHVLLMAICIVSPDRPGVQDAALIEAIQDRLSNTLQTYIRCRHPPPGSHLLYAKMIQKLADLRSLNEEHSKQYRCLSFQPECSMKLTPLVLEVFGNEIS
# Outline: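 Following 4 h attachment at 37C, VDR-bla cells (2,000 per well) received DMSO-dissolved compounds or controls. After 16 h incubation, LiveBLAzer B/G FRET substrate was added and fluorescence read 2 h later at room temperature.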
# [18] = target: Vitamin D3 receptor (Homo sapiens) (UniProt P11473); experiment: qHTS assay to identify small molecule antagonists of the vitamin D receptor (VDR) signaling pathway (AID 743223; active = well fitted inhibition curve with a large enough effect in the signal ratio in the repeat runs, not every such curve was filed as active; the % refers to the signal ratio; note: potency is the fitted concentration of half-maximal effect)
# Outline: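 After VDR-bla cells are plated and left 4 h at 37C, DMSO-dissolved compounds and 3 nM (final) calcitriol agonist are added. Incubation continues 16 h at 37C; FRET beta-lactamase substrate then develops 2 h at room temperature.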
# [19] = target: Peroxisome proliferator-activated receptor delta (Homo sapiens) (UniProt Q03181); experiment: qHTS assay to identify small molecule agonists of the peroxisome proliferator-activated receptor delta (PPARd) signaling pathway (AID 743212; calls by dose curve;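 note: HEK293H cells with PPARd UAS beta-lactamase reporter GeneBLAzer system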; note: potency is the fitted concentration of half-maximal effect)
# Peroxisome proliferator-activated receptor delta (Homo sapiens), sequence (Q03181 whole entry, looked up): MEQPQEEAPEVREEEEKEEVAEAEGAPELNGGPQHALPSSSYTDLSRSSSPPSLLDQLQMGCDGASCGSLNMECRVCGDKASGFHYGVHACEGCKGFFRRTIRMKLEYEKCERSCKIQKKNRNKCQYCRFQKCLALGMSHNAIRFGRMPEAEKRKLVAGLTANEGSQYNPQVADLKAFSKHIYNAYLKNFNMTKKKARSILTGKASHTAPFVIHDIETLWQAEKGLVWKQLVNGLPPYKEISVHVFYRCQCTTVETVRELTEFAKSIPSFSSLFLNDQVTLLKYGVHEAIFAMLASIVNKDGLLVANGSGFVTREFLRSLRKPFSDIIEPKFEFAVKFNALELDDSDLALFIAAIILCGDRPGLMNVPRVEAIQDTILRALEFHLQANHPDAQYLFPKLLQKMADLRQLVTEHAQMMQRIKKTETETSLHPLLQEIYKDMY
# Outline: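 Steps: seed PPARd-bla HEK293H cells; incubate 5 h, 37 C, 5% CO2; add compounds in DMSO; incubate, 37 C; add LiveBLAzer B/G FRET substrate; hold 2 h at room temperature; measure fluorescence.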
# [20] = target: Peroxisome proliferator-activated receptor delta (Homo sapiens) (UniProt Q03181); experiment: qHTS assay to identify small molecule antagonists of the peroxisome proliferator-activated receptor delta (PPARd) signaling pathway (AID 743215; active = well fitted inhibition curve with a large enough effect in the signal ratio in the repeat runs, not every such curve was filed as active; the % refers to the signal ratio;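 note: cells stimulated with agonist L165041 at 300 nM final during compound exposure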; note: potency is the fitted concentration of half-maximal effect)
# Outline: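 Fluorescence from cleaved LiveBLAzer B/G FRET substrate (2 h, room temperature) reports PPARd-driven beta-lactamase in HEK293H UAS-bla cells. Cells had been treated 17 h at 37 C with compound plus 300 nM final L165041.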
Structure (SMILES),Potency [1],Potency [2],Potency [3],Potency [4],Potency [5],Potency [6],Potency [7],Potency [8],Potency [9],outcome [10],Potency [11],Potency [12],Potency [13],Potency [14],outcome [15],Potency [16],Potency [17],Potency [18],Potency [19],Potency [20]
NS(=O)(=O)c1cc2c(cc1Cl)NCNS2(=O)=O,inactive,inactive,inactive,inactive,inactive,inactive,inactive,inactive,inactive,inactive,inactive,inactive,inactive,inactive,inactive,inactive,inactive,inactive,,
CCCCNC(=O)NS(=O)(=O)c1ccc(C)cc1,inactive,inactive,inactive,inactive,inactive,,inactive,inactive,inactive,inactive,inactive,inactive,inactive,inactive,inactive,inactive,inactive,inactive,inactive,inactive
C=CCc1ccc(O)c(OC)c1,inactive,inactive,inactive,inactive,,,inactive,inactive,inactive,inactive,inactive,inactive,,inactive,,inactive,,,inactive,
COc1ccc(C(Cl)=C(c2ccc(OC)cc2)c2ccc(OC)cc2)cc1,inactive,inactive,inactive,,,inactive,,inactive,inactive,inactive,inactive,inactive,,inactive,,inactive,inactive,inactive,inactive,inactive
O=C1OC2(c3ccccc31)c1cc(Br)c(O)c(Br)c1Oc1c2cc(Br)c(O)c1Br,9.44 µM (active) and 2.2 µM (active) and 4.45 µM (active),inactive,10.6 µM (active) and 2.77 µM (active) and 6.28 µM (active),,,inactive,,inactive,inactive,,inactive,inactive,,inactive,,inactive,,,,
CCCCCCCCCCCCCCCC[N+](C)(C)Cc1ccccc1,26.6 µM (active) and 49.4 µM (active),inactive,29.8 µM (active),inactive,,,,63.1 µM (active) and 49.4 µM (active) and 29.8 µM (active),50.5 µM (active) and 44.4 µM (active) and 23.7 µM (active),,31.9 µM (active) and 8.86 µM (active) and 18.8 µM (active),22.6 µM (active) and 9.94 µM (active) and 13.3 µM (active),,25.3 µM (active) and 22.3 µM (active) and 13.3 µM (active),inactive,63.6 µM (active) and 25 µM (active) and 16.8 µM (active),inactive,63.6 µM (active) and 49.8 µM (active),,inactive
NS(=O)(=O)O,inactive,inactive,inactive,inactive,inactive,,inactive,inactive,inactive,inactive,inactive,inactive,,inactive,,inactive,inactive,inactive,inactive,inactive
Cc1cc(=O)oc2cc(O)ccc12,inactive,inactive,inactive,49 µM (active),,,,inactive,inactive,,inactive,inactive,,inactive,,inactive,21.1 µM (active),,43.6 µM (active) and 26.6 µM (active),
OC[C@H]1O[C@H](O[C@]2(CCl)O[C@H](CCl)[C@@H](O)[C@@H]2O)[C@H](O)[C@@H](O)[C@H]1Cl,inactive,inactive,inactive,,,inactive,inactive,inactive,inactive,inactive,inactive,inactive,,inactive,,inactive,inactive,inactive,inactive,inactive
O=CC(=O)c1ccccc1,inactive,inactive,inactive,inactive,,,inactive,inactive,,,inactive,inactive,,inactive,,inactive,,,inactive,inactive
CC(=O)CCC(=O)O,inactive,inactive,inactive,inactive,inactive,,inactive,inactive,inactive,,inactive,inactive,,inactive,,inactive,inactive,inactive,,
Nc1c(N=Nc2ccc(-c3ccc(N=Nc4cc(S(=O)(=O)O)c5ccccc5c4N)cc3)cc2)cc(S(=O)(=O)O)c2ccccc12,13.3 µM (active) and 4.32 µM (active),23.7 µM (active) and 24.3 µM (active),21.1 µM (active) and 9.68 µM (active),inactive,,,,,inactive,inactive,inactive,inactive,inactive,inactive,inactive,inactive,,inactive,inactive,inactive
O=C1c2c(O)cccc2Cc2cccc(O)c21,inactive,inactive,inactive,inactive,,,,inactive,inactive,inactive,inactive,inactive,inactive,inactive,inactive,inactive,,,inactive,
C=C(C)C(=O)OCC(C)O (stereo not given),inactive,inactive,inactive,,,inactive,inactive,inactive,inactive,inactive,inactive,inactive,,inactive,,inactive,inactive,inactive,inactive,inactive
CN(C)C(=S)SC(=S)N(C)C,3.35 µM (active) and 994 nM (active) and 486 nM (active),inactive,1.57 µM (active) and 1.09 µM (active),,inactive,inactive,,,,,710 nM (active) and 389 nM (active) and 1.33 µM (active),3.99 µM (active) and 549 nM (active) and 944 nM (active),,502 nM (active) and 2.45 µM (active) and 1.68 µM (active),,564 nM (active) and 1.68 µM (active),,27.5 µM (active),,0.596 µM (active)
CN1CCC[C@H]1c1cccnc1,inactive,inactive,inactive,inactive,inactive,,inactive,inactive,inactive,,inactive,inactive,,inactive,,inactive,inactive,inactive,,
